Inconclusive results are not listed. Activity calls are given as the source filed them. The call rests on the fitted dose curve; in most records, active means well fitted curve in the direction sought with a large enough effect; inconclusive means small, poorly fitted or top-dose-only effect, or another doubt; inactive means no such curve, though single readings can be large; an effect the other way counts as inactive or inconclusive. Residues, ends and D or L forms follow the SMILES beside them. *: point of attachment. Cbz = O=C(OCc1ccccc1)*

In PubChem BioAssay (NCATS) one finds Potency data, which are given here for 48 compounds.

Assay [1] concerns the target Metallo-beta-lactamase type 2 (Klebsiella pneumoniae) (UniProt C7C422). Kind of assay: qHTS to identify inhibitors of the New Delhi Metallo-beta-lactamase (NDM): assay validation screen against the NCATS LOPAC Collection (AID 1794843).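 Further: nitrocefin turnover by NDM-1 measured as 485 nm absorbance at plateau; series mostly up to about 38 µM.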 In a few lines: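 Enzyme 2 nM final, 50 mM HEPES pH 7.0, 1 uM ZnSO4, 0.01% Tween20; cpds in DMSO, preincub w/ enzyme; + nitrocefin (50 uM stock); A485 at plateau; no-enzyme column as blank.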

For assay [2], the target named is Glutathione peroxidase 1 (Homo sapiens) (UniProt P07203). Kind of assay: Primary qHTS Assay for Inhibitors of Recombinant Selenoprotein Glutathione Peroxidase 1 (GPX1) (AID 1845191). Further: nearly all actives have a fitted effect of over 65% in size. Put shortly:
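Recombinant GPX1 (10 nM final) was preincubated with compound for 30 min at room temperature, then reacted with 1 mM GSH, 0.5 mM CHP, 0.5 mM NADPH and 100 nM glutathione reductase; NADPH fluorescence (340/450 nm) was read at 0 and 15 min.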
(qHTS replaces the single test concentration by a dilution series.)

Assay [3] has as its target Phospholipid hydroperoxide glutathione peroxidase GPX4 (Homo sapiens) (UniProt P36969). The assay can be described thus: Primary qHTS Assay for Inhibitors of Recombinant Selenoprotein Glutathione Peroxidase 4 (GPX4) (AID 1845192). Further: nearly all actives have a fitted effect of over 65% in size. Further: potency means the concentration at half of the fitted maximal effect. Put shortly: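 GR-coupled readout: 100 nM GR, 1 mM GSH, 0.5 mM NADPH; NADPH fluorescence (ex 340/em 450 nm) read at t=0 and after 15 min RT. GPX4 200 nM, preincubated 30 min with compound; substrate 0.5 mM CHP.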

Sequence of Glutathione peroxidase 1 (Homo sapiens) (P07203 whole entry, looked up): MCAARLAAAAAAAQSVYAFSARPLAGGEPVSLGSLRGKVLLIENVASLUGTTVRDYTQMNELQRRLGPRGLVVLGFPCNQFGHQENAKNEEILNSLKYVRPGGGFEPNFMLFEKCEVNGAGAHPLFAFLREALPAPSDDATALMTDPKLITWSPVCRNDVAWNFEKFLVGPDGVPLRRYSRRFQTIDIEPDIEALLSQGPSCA
Sequence of Phospholipid hydroperoxide glutathione peroxidase GPX4 (Homo sapiens) (P36969 whole entry, looked up): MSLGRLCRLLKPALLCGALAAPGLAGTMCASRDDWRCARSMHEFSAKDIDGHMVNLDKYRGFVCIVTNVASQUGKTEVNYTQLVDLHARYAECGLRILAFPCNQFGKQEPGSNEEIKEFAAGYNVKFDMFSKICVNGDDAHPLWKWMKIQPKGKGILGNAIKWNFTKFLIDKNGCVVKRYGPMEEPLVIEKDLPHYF
Sequence of Metallo-beta-lactamase type 2 (Klebsiella pneumoniae) (C7C422 whole entry, looked up): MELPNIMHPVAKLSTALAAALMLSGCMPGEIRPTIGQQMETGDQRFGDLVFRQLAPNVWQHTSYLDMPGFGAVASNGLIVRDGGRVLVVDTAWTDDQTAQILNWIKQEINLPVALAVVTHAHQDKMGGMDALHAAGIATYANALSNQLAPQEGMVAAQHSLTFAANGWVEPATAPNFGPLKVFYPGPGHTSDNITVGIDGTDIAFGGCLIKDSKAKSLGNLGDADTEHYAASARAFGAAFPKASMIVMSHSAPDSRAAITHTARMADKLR

With `O=C(O)c1cc(=O)cc(C(=O)O)[nH]1`, the Potency result in assay [1], in assay [2] and in assay [3] was “inactive” throughout.
As for `CCN(CC)CCOC(=O)c1cc(Cl)c(N)cc1OC`, the Potency entry in assay [1], in assay [2] and in assay [3] was “inactive” throughout.
Consider `CC(=O)NCCc1c[nH]c2ccc(O)cc12`, for which the Potency result in assay [1], in assay [2] and in assay [3] was “inactive” each time.
Regarding `CC(=O)O[C@H]1CC2(C)[C@@H](C[C@@H](O)[C@H]3[C@@]4(C)CC[C@@H](O)[C@@H](C)[C@@H]4CC[C@@]32C)C1=C(CCC=C(C)C)C(=O)O` (stereo partly specified), the Potency result in assay [2] and in assay [3] was “inactive” each time.
With `OC1(c2ccc(Cl)cc2)CCN(Cc2c[nH]c3ccccc23)CC1`, the Potency result in assay [1], in assay [2] and in assay [3] was “inactive” in each case.
`O=C1OC(=O)C2C3CCC(O3)C12` (stereo unspecified): the Potency entry in assay [2] and in assay [3] was “inactive” each time.
For `NC(C(=O)N[C@@H]1C(=O)N2C(C(=O)O)=C(Cl)CS[C@H]12)c1ccccc1` (stereo partly specified), the Potency result in assay [1] and in assay [3] was “inactive” in each case.
As to `CC(C)Cn1c(=O)n(C)c(=O)c2[nH]cnc21`, the Potency result in assay [1], in assay [2] and in assay [3] was “inactive” each time.
As to `N[C@@H](CCCC(=O)O)C(=O)O`, the Potency result in assay [2] and in assay [3] was “inactive” each time.
`CC1CNCCN1S(=O)(=O)c1cccc2cnccc12` (stereo unspecified): the Potency result in assay [1], in assay [2] and in assay [3] was “inactive” in each case.
In the case of `O=C(N[C@@H](Cc1ccccc1)C(=O)CCl)OCc1ccccc1`, the Potency result in assay [2] and in assay [3] was “inactive” throughout.
With `CCOC(=O)C12CC1/C(=N/O)c1ccccc1O2` (stereo unspecified), the Potency result in assay [2] and in assay [3] was “inactive” in each case.
As to `N[C@@H](CCC(=O)N[C@H](CSN=O)C(=O)NCC(=O)O)C(=O)O`, the Potency entry in assay [2] and in assay [3] was “inactive” in each case.
For `C[N+](C)(C)CC=O`, the Potency result in assay [2] and in assay [3] was “inactive” each time.
On to `NC(N)=NC(N)=Nc1cccc(Cl)c1`, for which the Potency result in assay [2] and in assay [3] was “inactive” each time.
Consider `CCn1c(=O)[nH]c2cc(Cl)c(Cl)cc21`, for which the Potency entry in assay [2] and in assay [3] was “inactive” in each case.
`C=CC1(C)CC(=O)C2(O)C(C)(O1)C(OC(C)=O)C(O)C1C(C)(C)CCC(O)C12C` (stereo unspecified): the Potency entry in assay [2] and in assay [3] was “inactive” throughout.
For `Cn1c(=O)c2c(nc(/C=C/c3cccc(Cl)c3)n2C)n(C)c1=O`, the Potency result in assay [2] and in assay [3] was “inactive” in each case.
With `Nc1nc2[nH]c(=O)cnc2c(=O)[nH]1`, the Potency entry in assay [2] and in assay [3] was “inactive” in each case.
As to `Cc1cccc(C2CN(C)CCc3c2cc(O)c(O)c3Cl)c1` (stereo unspecified), the Potency entry in assay [2] and in assay [3] was “inactive” each time.
As to `CCCC(=O)NCCc1c2n(c3ccc(OC)cc13)CCCc1ccccc1-2`, the Potency result in assay [2] and in assay [3] was “inactive” in each case.
`COC(=O)C1=C(C)NC(C)=C([N+](=O)[O-])C1c1ccccc1C(F)(F)F` (stereo unspecified): the Potency entry in assay [2] and in assay [3] was “inactive” in each case.
`O=C(O)/C=C/c1cnc[nH]1`: the Potency entry in assay [2] and in assay [3] was “inactive” throughout.
For the compound `OC[C@H]1O[C@H](n2cnc3c(N[C@H]4CCC[C@@H]4O)ncnc32)[C@H](O)[C@@H]1O`, the Potency result in assay [2] and in assay [3] was “inactive” in each case.
With `CC1C(=O)N(C)C(=O)c2nc[nH]c21` (stereo unspecified), the Potency result in assay [2] and in assay [3] was “inactive” in each case.
For the compound `O=c1ccn([C@@H]2O[C@H](COP(=O)(O)OP(=O)(O)O)[C@@H](O)[C@H]2O)c(=O)[nH]1`, the Potency entry in assay [2] and in assay [3] was “inactive” throughout.
For the compound `COc1ccccc1N1CCN(CCN(C(=O)c2ccc(F)cc2)c2ccccn2)CC1`, the Potency result in assay [2] and in assay [3] was “inactive” throughout.
For the compound `N[C@@H](Cc1c[nH]c2ccccc12)C(=O)O`, the Potency entry in assay [2] and in assay [3] was “inactive” throughout.
As to `O=c1cc(-c2ccccc2)[nH]c2nc(Cl)ccc12`, the Potency result in assay [2] and in assay [3] was “inactive” each time.
For `CCCn1c(=O)c2[nH]c(-c3ccc(S(=O)(=O)O)cc3)nc2n(CCC)c1=O`, the Potency in assay [3] was 11.2 µM (active).
As to `C=C(C)C1CC=C(C(=O)O)CC1` (stereo unspecified), the Potency result in assay [2] and in assay [3] was “inactive” each time.
With `CC(=O)N[C@@H](Cc1c[nH]c2ccccc12)C(=O)OCc1cc(C(F)(F)F)cc(C(F)(F)F)c1`, the Potency result in assay [2] and in assay [3] was “inactive” each time.
Turning to `COc1cc(C(O)CO)ccc1O` (stereo unspecified), the Potency result in assay [2] and in assay [3] was “inactive” in each case.
Consider `CN1CCN(c2nc3cc(C(F)(F)F)ccc3n3cccc23)CC1`, for which the Potency entry in assay [2] and in assay [3] was “inactive” in each case.
Consider `COc1ccc(CCN(C)CCc2ccc(OC)c(OC)c2)cc1OC`, for which the Potency entry in assay [2] and in assay [3] was “inactive” throughout.
On to `CSc1nc(N)c2ncn([C@@H]3O[C@H](COP(=O)(O)OP(=O)(O)O)C(O)[C@H]3O)c2n1` (stereo partly specified), for which the Potency entry in assay [2] and in assay [3] was “inactive” each time.
`Cn1c(=O)[nH]c2ncn(C)c2c1=O`: the Potency result in assay [2] and in assay [3] was “inactive” each time.
`NCCS(=O)O`: the Potency entry in assay [2] and in assay [3] was “inactive” throughout.
In the case of `CC(C)NC[C@H](O)COc1cccc2ccccc12`, the Potency entry in assay [2] and in assay [3] was “inactive” each time.
Take `Cc1ccc([N+](=O)[O-])cc1S(=O)(=O)N(C)C`: the Potency entry in assay [2] and in assay [3] was “inactive” throughout.
As for `N[C@H](C(=O)O)[C@H](Cc1ccccc1)C(=O)O`, the Potency result in assay [2] and in assay [3] was “inactive” each time.
In the case of `COc1ccccc1N1CCN(CCCCN2C(=O)c3ccccc3C2=O)CC1`, the Potency entry in assay [2] and in assay [3] was “inactive” throughout.
`CC(N)=O`: the Potency result in assay [2] and in assay [3] was “inactive” in each case.
Regarding `N=C(N)c1ccc(OCCCCCOc2ccc(C(=N)N)cc2)cc1` (tested in a mixture with another compound), the Potency result in assay [2] and in assay [3] was “inactive” each time.
In the case of `COc1cc(CNC(=O)CCCCCCC(C)C)ccc1O`, the Potency entry in assay [2] and in assay [3] was “inactive” each time.
Take `CCCCCCN(CCCCCC)C(=O)Cc1c(-c2ccc(F)cc2)[nH]c2ccccc12`: the Potency entry in assay [2] and in assay [3] was “inactive” in each case.
Turning to `CC[n+]1c(/C=C/C=C2/N(C)c3ccccc3C2(C)C)sc2ccccc21`, the Potency entry in assay [2] and in assay [3] was “inactive” throughout.
As to `CC(C)[C@H](NC(=O)OCc1ccccc1)C(=O)N[C@H](C=O)Cc1ccccc1` (Cbz-Val-Phe-aldehyde), the Potency result in assay [2] and in assay [3] was “inactive” each time.
